The whole screen tested about 360,000 compounds, of which about 2,000 (0.56%) were called active. Inconclusive results (about 2%) are left out. Cut-off read from the data, not from the text of the source: active = activity change below about -65%; inconclusive = mostly about -30% to -63%; inactive = weaker than that. Shown is part of a subset that was picked to be rich in actives.
% is set by controls: 0 for no effect and ±100 for the full control effect.

Homeobox protein SIX1 (Homo sapiens) + Protein phosphatase EYA2 (Homo sapiens), sequence (O00167 whole entry, looked up): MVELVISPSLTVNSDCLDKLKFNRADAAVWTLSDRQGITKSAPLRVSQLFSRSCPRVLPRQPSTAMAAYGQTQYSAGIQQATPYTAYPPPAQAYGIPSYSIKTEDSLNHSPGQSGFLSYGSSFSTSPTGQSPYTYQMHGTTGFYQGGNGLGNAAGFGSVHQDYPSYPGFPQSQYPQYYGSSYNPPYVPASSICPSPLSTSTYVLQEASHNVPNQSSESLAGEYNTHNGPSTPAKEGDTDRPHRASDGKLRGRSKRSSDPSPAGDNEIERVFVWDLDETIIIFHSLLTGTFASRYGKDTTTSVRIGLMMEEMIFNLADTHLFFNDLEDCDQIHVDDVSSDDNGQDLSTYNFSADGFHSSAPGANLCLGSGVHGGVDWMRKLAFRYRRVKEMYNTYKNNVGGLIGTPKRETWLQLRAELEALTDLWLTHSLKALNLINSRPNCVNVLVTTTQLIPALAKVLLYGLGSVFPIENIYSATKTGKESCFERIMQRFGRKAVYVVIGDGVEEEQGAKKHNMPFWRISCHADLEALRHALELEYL
Homeobox protein SIX1 (Homo sapiens) + Protein phosphatase EYA2 (Homo sapiens), sequence (Q15475 whole entry, looked up): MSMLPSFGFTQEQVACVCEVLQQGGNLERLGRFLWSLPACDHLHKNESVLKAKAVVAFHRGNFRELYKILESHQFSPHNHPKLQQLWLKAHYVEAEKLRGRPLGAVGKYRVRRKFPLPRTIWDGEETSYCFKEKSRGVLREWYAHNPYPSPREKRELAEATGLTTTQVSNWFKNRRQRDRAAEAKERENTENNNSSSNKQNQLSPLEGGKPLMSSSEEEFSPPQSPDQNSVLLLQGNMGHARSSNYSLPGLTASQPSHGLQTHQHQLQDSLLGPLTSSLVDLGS

The target in the test is Homeobox protein SIX1 (Homo sapiens) + Protein phosphatase EYA2 (Homo sapiens) (UniProt Q15475+O00167). The test is described as follows: qHTS Assay for Inhibitors of the Six1/Eya2 Interaction. The following applies: AlphaScreen GST-Six1/His-Eya2 binding, biochemical; active compounds read low. The text has this:
Its expression is low or undetectable in normal adult breast tissue but the gene is over-expressed in 50% of primary breast tumors and 90% of metastatic lesions. […] Similar to Six1, Eya2 is also not expressed in most normal adult tissues, but is reexpressed in cancers. The Six1-Eya interaction is essential for proliferation during embryonic development, and both Six1 and Eya2 have been independently implicated in the same types of cancer. Because Six1 and Eya2 are embryonic genes with little expression in adult tissues, inhibitors of their expression/activity are likely to have limited side effects. Our goal is to identify inhibitors of the Six1/Eya interaction for potential cancer therapy. To this end, we have developed a homogenous AlphaScreen assay targeting the Six1/Eya interaction. We performed a large scale HTS of the Molecular Libraries Small Molecule Repository (MLSMR) to identify inhibitors of the Six1/Eya interaction as potential anti-cancer therapeutics. Compounds identified can also be used as chemical probes to better understand the biological functions of Six1 and Eya. NIH Chemical Genomics Center [NCGC] NIH Molecular Libraries Probe Centers Network [MLPCN] MLPCN Grant: DA033147 Assay Submitter (PI): Rui Zhao, University of Colorado Denver
The first step of the 5 uL AlphaScreen assay is to dispense assay buffer (50 mM Tris, pH 8.0, 300 mM NaCl, 0.05% BSA, 0.02% Tween 20, 1 mM TCEP) into a Greiner 1536 white solid bottom microtiter plate (789175-F). Five microliters is added to Column 1, 4 uL is added to Column 2 and 3 uL is added to Columns 3 through 48. A 5X protein solution (250 nM GST-Six1 protein + 500 nM His-tagged Eya2 protein) is mixed and 1 uL is dispensed to Columns 3-48. Using a 1536 pintool, 23 nL of compound is transferred to the assay plate. A solution of 5X AlphaScreen beads is mixed (50 ug/mL Glutathione linked donor beads + Nickel chelated acceptor beads) and 1 uL is dispensed to Columns 2-48. The assay plate is incubated for one hour, with a lid, at 37 deg C in the dark. The plate is read using a Perkin Elmer Envision using an AlphaScreen protocol.
In the case of `Cc1ccc(CNC(=O)C2CCN(S(=O)(=O)c3ccc4nc5c(c(C(=O)O)c4c3)CC(C)CC5)CC2)cc1` (stereo not given), the activity change is -65.1% (active).
Take `O=C(NC1CCCC1)C1c2ccccc2OCC(=O)N1CC(F)(F)F` (stereo not given): the activity change is -3% (inactive).
For `CC(=O)c1cc(CN2CCC(n3nccc3NC(=O)c3ccccc3Cl)CC2)cs1` the value was -1.64% (inactive).
With `CC1(C(=O)Nc2ccc3c(c2)OCCO3)CN(S(C)(=O)=O)CC(=O)N1Cc1cccc(F)c1` (stereo not given) the figure was 6.88% (inactive); with `O=c1[nH]c2cccnc2n(CCNc2ncc(C(F)(F)F)cc2Cl)c1=O`, 5.43% (inactive).
For `COc1ccccc1NC(=O)COC(=O)COc1ccccc1F` the value was 6.13% (inactive).
With `C[C@H](NC(=O)[C@@H]1CCCN1C(=O)[C@@H]1CCCN1C(=O)c1ccccc1)c1ccccc1`, the activity change was 0.523% (inactive).
Take `Cc1nc2ccccc2c(C(=O)O)c1-c1ccccn1`: the activity change was 7.28% (inactive).
For `CC(C)(C)C(=O)CSc1nc2ccccc2o1` the value was 10% (inactive); for `CCCCC(=O)NC(c1ccc(OC)c(OC)c1)c1ccc2cccnc2c1O` (stereo not given), -90.3% (active); for `COc1ccc(NC(=O)CSc2ccc(-c3ccco3)nn2)c(OC)c1`, -14.2% (inactive).
For the compound `O=C1c2ccccc2C(=O)c2c1cccc2N1CCN(Cc2ccccc2)CC1`, the activity change was -88.9% (active).
With `CC(C)(C)NC(=O)C(CCc1ccccc1)n1c(=O)c(-c2ccccc2)nc2ccccc21` (stereo not given) the figure was 7.94% (inactive).
For `CCCCCNC(=O)C1C(=O)Nc2ccccc2C(=O)N1C(C)(C)C` (stereo not given) the value was 1.59% (inactive).
With `CCN(CC)CCn1c(/N=C/c2cc(Br)ccc2O)nc2ccccc21`, the activity change was 4.55% (inactive).
Regarding `CC(C)c1cc(Cn2c3ccccc3c(=O)n2C(C)Cn2cc(C3CC3)nn2)on1` (stereo not given), the activity change is 4.06% (inactive).
For `CCn1c(/C=N/NC(=O)c2ccc(OC)cc2)nc2ccccc21` the value was -12.5% (inactive); for `COc1cc(/C=N/NC(=S)Nc2cccnc2)cc(OC)c1O`, 0% (inactive); for `CC(=O)/C(=N\Nc1ccc(Cl)cc1Cl)Sc1cccc2cccnc12`, -91.1% (active).
With `CCOc1cccc2c1OC1(CCCCC1)N1N=C(c3cccnc3)CC21` (stereo not given) the figure was -13.8% (inactive).
For `CCN(CC)c1ccc(NC(=O)c2ccc(Cl)nc2)cc1` the value was -10.4% (inactive); for `CCN(CC(=O)Nc1ccc(NC(C)=O)cc1)C(=O)C1CC(=O)N(c2ccc3c(c2)OCCO3)C1` (stereo not given), -0.253% (inactive).
With `O=C(CCN1C(=O)C2C3C=CC(C3)C2C1=O)Nc1ccccc1F` (stereo not given), the activity change was 2.72% (inactive).
With `COc1cccc(/C=N\NC(=O)C2=NNC(=O)C2C)c1O` (stereo not given) the figure was -90.9% (active).
Turning to `COc1ccc(/C=N/N(C)C2=NS(=O)(=O)c3ccccc32)cc1OC`, the activity change is -67.9% (active).
As for `Cc1ccc(S(=O)(=O)N2CC3C(=O)C[C@@H](c4ccccc4Cl)N(S(=O)(=O)c4ccc(C)cc4)C3CC2c2ccccc2)cc1` (stereo not given in full), the activity change was -4.43% (inactive).
With `Oc1c(CN2CCN(c3ccc(F)cc3)CC2)cc(Cl)c2cccnc12` the figure was -81.4% (active); with `CC/C(O)=N\S(=O)(=O)c1ccc(N=NN(C)C)cc1`, 0% (inactive).
As to `CC(=O)Nc1ccc(NC(=O)C(NS(=O)(=O)c2ccc3c(c2)OCCO3)C(C)C)cc1` (stereo not given), the activity change was 0.533% (inactive).
For `Cc1cc(C)nc(N/N=C/c2c(CO)cnc(C)c2O)n1` the value was -75.1% (active).
For `CCOc1ccc(CCN2C(=O)C(=O)N([C@@H](CC(C)C)CN3CCC[C@H]3CN3C(=O)C(=O)NC[C@@H]3Cc3ccccc3)C[C@@H]2CC(C)C)cc1` the value was -1.05% (inactive).
For `Cc1ccc(S(=O)(=O)N[C@H]2CCC[C@@H]2O)cc1` the value was 7.33% (inactive).
With `COc1ccc2c(c1)N(C)/C(=C1/SC(=S)N(NC(C)=O)C1=O)S2`, the activity change was -8.77% (inactive).
On to `CCOC(=O)N1CCN(C(=O)C2CCN(c3ncnc4c3sc3cccc(F)c34)CC2)CC1`, for which the activity change was -5.48% (inactive).
For `CN(C)N=Nc1ccc2nc[nH]c2c1` the value was -72.7% (active).
With `O=C(C(=O)N1CCC(c2ccccc2)CC1)c1ccccc1` the figure was -2.34% (inactive).
In the case of `COc1cc(CC(=O)N2CCC(n3nccc3NC(=O)C3CC3)CC2)cc(OC)c1OC`, the activity change is -0.446% (inactive).
For `O=[N+]([O-])c1ccc(C=Nc2ccc(Cl)cc2Cl)s1` the value was -73.2% (active); for `C=CCOCCN(C)C1=NS(=O)(=O)c2ccccc21`, -3.42% (inactive).
For `O=C1c2ccccc2C(=O)N1CCCc1nc(-c2ccccc2)no1` the value was 1.31% (inactive); for `CCOc1cc(N2CCOCC2)c(OCC)cc1NC(=O)c1ccc(C)s1`, -7.09% (inactive).
For `CCN(CC)CCNCC(=O)Nc1ccc(Oc2ccccc2)cc1` the value was -5.73% (inactive).
With `COc1cc(C=C(OC(C)=O)c2ccc3c(c2)OCO3)cc(OC)c1OC`, the activity change was -21% (inactive).
With `COCCCn1cc(CN2CC(N(C)C)CS2(=O)=O)nn1` (stereo not given) the figure was 15.9% (inactive).
With `COc1ccc(C(O)C(O)(C(=O)OC(C)C)c2ccc(C)cc2)cc1` (stereo not given) the figure was 10.6% (inactive); with `Oc1ccc2ccccc2c1N=Nc1nccs1`, -81.4% (active); with `CCC(C)CN1C(=O)CN(S(C)(=O)=O)CC1(C)C(=O)Nc1ccc2c(c1)OCCO2` (stereo not given), 16.6% (inactive).
For `COC(=O)[C@]12CCCCC=C1N(Cc1ccc(Cl)cc1Cl)C(=O)[C@H](CC(=O)NCc1cccc3ccccc13)C2` the value was -10.1% (inactive); for `COC(=O)[C@@]12C[C@@H](CC(=O)N3CCC(c4ccccc4)CC3)C(=O)N(Cc3ccccc3)C1=CCC(C)(C)C2`, -15.9% (inactive).
With `Cc1ccc(-c2nc3c(Cl)cc(C(F)(F)F)cn3c2Cc2cccc(Cl)c2)cc1`, the activity change is 1.53% (inactive).
As to `CC(C)C[C@H]1CNC(=O)C(=O)N1C[C@@H]1CCCN1C[C@H](Cc1ccccc1)N1C[C@H](CC(C)C)N(CC2CCCCCC2)C(=O)C1=O`, the activity change was -1.64% (inactive).
In the case of `Cc1ccc(C(=O)N2CCN(C3CCCCC3)CC2)s1`, the activity change is -13.4% (inactive).
With `CCOC(=O)c1cc2cc(OC)ccc2n1C1CCN(C)CC1` the figure was 1.46% (inactive); with `CCOC(=O)c1nc(Nc2ccc(C(=O)OC)cc2)c2ccccc2n1`, -84.8% (active); with `CCOC(=O)[C@]12CCCC=C1N(Cc1cccc3ccccc13)C(=O)[C@H](CC(=O)NCC13CC4CC(CC(C4)C1)C3)C2`, -14% (inactive).

The record behind these values is PubChem BioAssay AID651725 (National Center for Advancing Translational Sciences (NCATS), 2012).
